About 83,000 compounds went through this panel and 20% of them were active in at least one assay; those are over-represented in the sample as a whole.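 Negative percent growth values reflect cell death: -40 means 40% of the cells present at the start died, and -100 means all died.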 Values without a mark were called inactive. The source made the active and inactive calls. How the source made its calls: active means growth percent below 10; inactive means the rest.
Key:
Assay in all cases: NCI-60 one-dose screen, 48 h (100 = growth as untreated, 0 = no growth, -100 = all killed)
Settings in all cases: 10 µM unless noted
HCT-15 colon = system: HCT-15 colon
HT29 colon = system: HT29 colon
SNB-75 CNS = system: SNB-75 CNS
SNB-19 CNS = system: SNB-19 CNS
U251 CNS = system: U251 CNS
PC-3 prostate = system: PC-3 prostate
SK-MEL-5 melanoma = system: SK-MEL-5 melanoma
UACC-62 melanoma = system: UACC-62 melanoma
LOX IMVI melanoma = system: LOX IMVI melanoma
SK-MEL-28 melanoma = system: SK-MEL-28 melanoma

SMILES | growth (HCT-15 colon) | growth (HT29 colon) | growth (SNB-75 CNS) | growth (SNB-19 CNS) | growth (U251 CNS) | growth (PC-3 prostate) | growth (SK-MEL-5 melanoma) | growth (UACC-62 melanoma) | growth (LOX IMVI melanoma) | growth (SK-MEL-28 melanoma)
O=C(Cn1c(=O)ccn(CCCCCCCCOc2ccc(Br)cc2)c1=O)Nc1ccc(Oc2ccc(Cl)cc2)cc1 | 80.4% | 66% | 70.8% | 78.7% | 74.1% | 44.6% | 28.7% | 36.1% | 51.1% | 72.8%
Nc1nc(=S)c2ncn(C3OC(COC(=O)c4ccc(Cl)cc4)C(OC(=O)c4ccc(Cl)cc4)C3OC(=O)c3ccc(Cl)cc3)c2[nH]1 (stereo not given) | 95.5% | 87.9% | 76.7% | 86.9% | 38% | 84.9% | 65.7% | 94.1% | 90.5% | 82.4%
CN(N)c1nc2sc3c(c2c(=O)[nH]1)CCCC3 | 99.6% | 90.4% | 91.9% | 105% | 92.1% | 94.9% | 106% | 110% | 102% | 114%
CS(=O)(=O)CCNCc1ccc(-c2ccc3ncnc(Nc4ccc(OCc5cccc(F)c5)c(Cl)c4)c3c2)o1 | -3.39% (active) | -59.1% (active) | -97.2% (active) | 3.57% (active) | -84.8% (active) | -20.6% (active) | -98.9% (active) | -52.4% (active) | -72.5% (active) | -95.7% (active)
CN1CCN(c2ccc(OC(F)(F)F)c(Nc3ncc4c(n3)-c3c(c(C(N)=O)nn3CCO)CC4)c2)CC1 | 10.7% | 10.3% | 7.72% (active) | 23.4% | 25.4% | 36.8% | 23.4% | 35.9% | 25.6% | 88.7%
COc1ccc2c(CCC(c3ccccc3)c3ccccc3)c3[n+](cc2c1OC)CCc1cc2c(cc1-3)OCO2 | 47.1% | 6.26% (active) | 37.1% | 20.6% | 10.5% | -39.8% (active) | -99.6% (active) | -43.5% (active) | -58.5% (active) | 3.87% (active)
CC(=O)OC1Oc2ccccc2-c2oc(=O)c(-c3cc4ccc(N(C)C)cc4oc3=O)cc21 (stereo not given) | 46.2% | 72.4% | 71.1% | 48.2% | 48.3% | 34.8% | 18.8% | 67.3% | 43.2% | 103%
CN1CCC(COc2cnc(-c3cccc(Cn4nc(-c5cccc(C#N)c5)ccc4=O)c3)nc2)CC1 | 12.4% | -38.5% (active) | 72.9% | 78.2% | 16.4% | 67.8% | 43.2% | 95.1% | 34.2% | -13.2% (active)
CSc1nc2ncncc2[nH]1 | 101% | 99.4% | 86.7% | 100% | 101% | 106% | 101% | 104% | 97.5% | 75.1%
Cc1cccc(Cl)c1NC(=O)c1cnc(Nc2cc(N3CCOCC3)cc(N3CCOCC3)c2)s1 | 22.2% | -10.2% (active) | -43.3% (active) | 47.4% | 54.6% | 45.7% | 65.1% | 41.6% | -71.8% (active) | 63.6%
NC(=O)Nc1cc(-c2cccc(F)c2)sc1C(=O)N[C@H]1CCCNC1 | -10.6% (active) | -24% (active) | -89.8% (active) | -26.7% (active) | -62% (active) | 16.2% | -27.5% (active) | -21.1% (active) | -75.2% (active) | 14.2%
CCCCCCCC12Cc3ccccc3C1=Nc1c(c3ccccc3n1C)C2=O (stereo not given) | 91.7% | 58.8% | 89.2% | 95% | 88.5% | 78.2% | 90.8% | 74.8% | 87.8% | 113%
O=C1C=CC2(NN=C(c3ccccc3)N2c2ccccc2)c2cccc(O)c21 (stereo not given) | 16.8% | 44.3% | 19.9% | 32% | 11.2% | 36% | -91.5% (active) | -50.4% (active) | -5.86% (active) | 38.2%
Cc1nc(-c2cn3c(n2)-c2ccc(-c4cnn(C(C)(C)C(N)=O)c4)cc2OCC3)n(C(C)C)n1 | 30.8% | 10.5% | -5.53% (active) | 30.8% | 23.5% | 23.5% | 8.62% (active) | -22.6% (active) | 11.6% | 9.16% (active)
C=CCC(=O)N[C@H](/C=C/C(=O)O)Cc1ccc(-c2cc(Cl)cc(Cl)c2)cc1 | 98.1% | 97.8% | 87% | 97.9% | 83% | 80.6% | 95.7% | 86.8% | 96.9% | 112%
Cc1cc(O)c2c(c1)C1OC(=O)CCCCCN1C1=C2C(=O)c2cccc(OC3CC(O)C(O)C(C)O3)c2C1=O (stereo not given) | 46.1% | 93.7% | 117% | 97.1% | 63.1% | 87.2% | 86.9% | 89.5% | 34.3% | 75.8%
Cc1cc(C(=O)NOCCO)c(Nc2ccc(I)cc2F)n(C)c1=O | 67.5% | 7.17% (active) | 83.8% | 57.9% | 51.8% | 106% | 50.4% | -1.84% (active) | 26.3% | 1.47% (active)
C=CC(=O)Nc1cc2c(Nc3ccc(F)c(Cl)c3)ncnc2cc1C#CC(C)(C)N1CCN(C)CC1 | -78% (active) | -70.4% (active) | -99.8% (active) | -98.9% (active) | -94.8% (active) | -87.4% (active) | -98.4% (active) | -94.6% (active) | -91.4% (active) | -96.9% (active)
N#Cc1c(-c2ccc(C(F)(F)F)cc2)c(F)c(NCCC2CCC(O)C2)n2c1nc1ccccc12 (stereo not given) | 49.6% | 17.8% | 68% | 78.3% | 61.4% | 37.8% | 61.8% | 72.7% | 6.38% (active) | 61.8%
CN[C@@H]1C[C@H]2O[C@@](C)([C@@H]1OC)n1c3ccccc3c3c4c(c5c6ccccc6n2c5c31)C(=O)N[C@H]4O | -16.8% (active) | -16.7% (active) | -98.9% (active) | -34.4% (active) | -85.3% (active) | 4.43% (active) | -98.9% (active) | -63.1% (active) | -85.5% (active) | -61.3% (active)
CCc1nc2cc(/C=C/C(=O)NO)c(F)cc2c(=O)n1CCc1ccccc1 | 25.9% | 13.2% | 29.3% | 19.7% | 1.61% (active) | 16.9% | -10.1% (active) | -33.5% (active) | -57.8% (active) | 20.3%
CCN1CCN(c2nc(C)cc(N(CCCNc3ccnc4cc(Cl)ccc34)Cc3ccc4c(c3)OCO4)n2)CC1 | -32.9% (active) | -26.2% (active) | -53.5% (active) | 24.8% | -73.7% (active) | 24.7% | -97.6% (active) | -52.9% (active) | -84.4% (active) | -64.1% (active)
CCNC(=O)C#Cc1ccc2c(C(=Nc3ccc(CN(C)C)cc3)c3ccccc3)c(O)[nH]c2c1 | 27.7% | -40% (active) | 3.23% (active) | 29.5% | 22.4% | 44.4% | 17% | -32.5% (active) | -75.7% (active) | -11.6% (active)
Cn1ccnc1C(=O)/C=C/c1ccc(CC(=O)Nc2ccc(Br)cc2)cc1 | 5.5% (active) | 0.238% (active) | 8.2% (active) | 11.4% | 5.83% (active) | 23% | 62.9% | 33% | 7.81% (active) | 92.3%
COC(=O)c1ccc2c(C(=Nc3ccc(N(C)C(=O)CN4CCN(C)CC4)cc3)c3ccccc3)c(O)[nH]c2c1 | 65.9% | 8.01% (active) | 18% | 67.9% | 45.4% | 67.9% | 68% | 90.2% | 33.6% | 74.5%
CN1CCN(CCCOc2cccc3nc(Nc4ccc(Cl)c(C(F)(F)F)c4)ccc23)CC1 | -49.6% (active) | -58.9% (active) | -3.73% (active) | 20.8% | -22.7% (active) | 14.6% | 41.5% | -29% (active) | -95% (active) | -45.2% (active)
